# The panel holds about 83,000 compounds, 20% with a hit somewhere; the sample as a whole holds those more often.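 For each line, cells grew in 96-well plates with the test compound present at a single concentration for 48 hours.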 Values without a mark were called inactive. Active and inactive are the calls of the source. Rule for the calls: active = growth percent below 10; inactive = the rest.
# Tested on: MDA-MB-468 breast
# Experiment: NCI-60 one-dose screen, 48 h (100 = growth as untreated, 0 = no growth, -100 = all killed)
# Settings: 10 µM unless noted
row,Structure (SMILES),growth
1,CCN(C)CCCOc1ccc(/C(=C(\C)Cc2cccc(OC)c2)c2ccc(OC(C)=O)cc2)cc1,101%
2,Cc1ccc(CNS(=O)(=O)/N=C2\NC(=O)NC2=C(Cl)Cl)cc1,1.67% (active)
3,CCOC(=O)CC1CSC(N/N=C/c2ccc(-n3cccn3)cc2)=N1 (stereo not given),95.3%
4,Cc1cccc(NC(=O)c2sc3nc4c(cc3c2N)CCCC4)c1,24.7%
5,O=C(Nn1c2c(sc1=NC1CC1)C(=O)c1ccccc1C2=O)c1cc2ccc1CCc1ccc(cc1)CC2,32.4%
6,NS(=O)(=O)c1ccc(Nc2nc(N/N=C/c3c[nH]c4ccccc34)nc(Nc3ccccc3)n2)cc1,52.7%
7,Nc1ccn(C2OC(CO)C(O)C2F)c(=O)n1 (stereo not given),96.3%
8,Fc1cccc(CNc2c3ccccc3nc3ccccc23)c1F,22%
9,Cc1nc2ccccc2c(/C=C/c2ccc(Cl)cc2)c1C(=O)/C=C/c1ccccc1,12.7%
10,COc1ccc(-c2ccc(NC(=O)Nc3cccc(C(F)(F)F)c3)c(C)n2)cc1,27.5%
11,CCOC(=O)/C=c1\sc2n(c1=O)C1C(NN=2)N(CC)C(=O)N1CC (stereo not given),48.4%
12,CC/C(=C(\c1ccccc1)c1ccc(OCCNC)cc1)c1ccccc1,-97.7% (active)
13,CCCCCN(CCCCC)CC(O)c1c(Cl)ccc2ccccc12 (stereo not given),78.9%
14,COc1ccc(Nc2nc(N)nc3c2CCc2occc2-3)cc1,101%
15,Cn1cc(C2=C(c3coc4cc(Br)ccc34)C(=O)NC2=O)c2ccccc21,5.23% (active)
16,COc1cc(NS(=O)(=O)c2ccc(N)cc2)ncn1,105%
17,CN1CCN(Cc2ccc(NC(=O)c3cccc(C#Cc4cnc(N)c5ncccc45)c3F)cc2C(F)(F)F)CC1,70.6%
18,NS(=O)(=O)Oc1ccc2nc(Nc3ccc(F)c(F)c3)ccc2c1,96.9%
19,O=C1OCc2cccc3cccc1c23,104%
20,Cc1ccc(Nc2nc(NCCO)c3ccccc3n2)cc1C,32.9%

row,Structure (SMILES),growth
1,Cc1nc2sc(C(=O)Nc3cccc4ccccc34)c(N)c2cc1C(O)c1ccccc1 (stereo not given),18.1%
2,CC1(c2ccccc2Cl)NC(=O)NC1=O (stereo not given),96.7%
3,C[C@@H](C[C@H](CCOCc1cccnc1)c1ccccc1)c1cc2ccccc2o1,99.5%
4,CC(=O)c1ccc2c3c(n(C)c2c1)CCCC3,77.9%
5,Cc1cccc(NC2=C(C#N)C(=O)NC3(CCCC3)S2)c1,101%
6,Fc1ccc(NC(c2ccc(F)cc2)C2CCN(CCCCc3ccccc3)CC2)cc1 (stereo not given),7.21% (active)
7,Cn1c(=O)n(C)c2cc(CNCCNc3ccnc4cc(Cl)ccc34)ccc21,59.4%
8,O=C1c2ccccc2NC(c2cn(-c3ccccc3)nc2-c2cccs2)N1Cc1ccccc1 (stereo not given),95.4%
9,O=C(Nc1ccc(C(=O)/C=C/c2ccc(N3CCOCC3)cc2)cc1)Nc1ccc([N+](=O)[O-])cc1,91%
10,C#C[C@]1(O)CCC2C3CCc4cc(OC5CCCC5)ccc4C3CC[C@@]21C (stereo not given in full),69.1%
11,N#C/C(=C\N1C(=O)/C(=C/c2cccc([N+](=O)[O-])c2)SC1=S)c1nc2ccccc2s1,81.7%
12,C[n+]1c2ccccc2c(Nc2ccc(NS(=O)(=O)CCCCN=C(N)N)cc2)c2ccc(N)cc21,39%
13,COc1cc([C@@H]2c3cc4c(cc3[C@H](OC3OC5COC(c6ccccc6)OC5C(O)C3O)[C@H]3COC(=O)[C@H]23)OCO4)cc(OC)c1OC (stereo not given in full),17.5%
14,C/C=C(/C)n1cnc2c(Nc3ccccn3)nc(Cl)nc21,93%
15,CCNC(=O)N1CCc2cc(OC)c(OCCc3ccc(OC)cc3)cc2C1c1ccc([N+](=O)[O-])cc1C (stereo not given),-5.05% (active)
16,Cc1cc(C)cc(OCC(=O)O)c1,131%
17,COc1ccc2c(c1)c(-c1noc(-c3cn(C)c4ncc(F)cc34)n1)cn2C,73.5%
18,O=S(=O)(NCc1ccccc1)c1ncnc2nc[nH]c12,108%
19,CN1CCN(Cc2ccc(NC(=O)c3cncc(C#Cc4cncc5[nH]ncc45)c3)cc2C(F)(F)F)CC1,16.6%
20,C=C(CNCCc1ccc(O)cc1)[C@@H]1CC[C@]2(COC3CCCCO3)CC[C@]3(C)[C@H](CC[C@@H]4[C@@]5(C)CCC(NCCO)C(C)(C)[C@@H]5CC[C@]43C)[C@@H]12 (stereo not given in full),-80.1% (active)
